Bead autofluor: compound fluorescence in toxin protease inhibitor counterscreen. 3.1% of 360,000 active. compound autofluorescence counterscreen, microsphere flow cytometry; hits give high values. fluorescence intensity (concentration not given with the values); in the data active = fluorescence intensity above about 16000; inconclusive = no clear call, values can overlap the other calls
MazF activator: activators of E. coli MazEF toxin-antitoxin RNase, primary screen, biochemical, fluorescence, uHTS; Endoribonuclease toxin MazF (Escherichia coli (strain K12)), P0AE70; FAM/BHQ RNA-DNA oligo cleavage fluorescence, 5 h; activation, % at 20 µM; 0.32% of 350,000 active; in the data active = activation above about 50%
BoNT-A LC inh2: BoNT/A light chain protease inhibitors, primary screen, biochemical, flow cytometry, MLPCN library. AID 588499, 2011. Botulinum neurotoxin type A light chain protease (Clostridium botulinum A str. ATCC 3502). 0.17% of 360,000 active. inhibition, % at 10 µM. multiplex microsphere protease substrate cleavage
Anthrax LF inh2: Bacillus anthracis LF protease inhibitors, primary screen, biochemical, multiplex microsphere, MLPCN library; AID 588501, 2011; inhibition, % at 10 µM; Lethal factor (Bacillus anthracis), P15917; 0.12% of 360,000 active; multiplex microsphere protease cleavage assay
Target sequence (P15917 whole entry, looked up): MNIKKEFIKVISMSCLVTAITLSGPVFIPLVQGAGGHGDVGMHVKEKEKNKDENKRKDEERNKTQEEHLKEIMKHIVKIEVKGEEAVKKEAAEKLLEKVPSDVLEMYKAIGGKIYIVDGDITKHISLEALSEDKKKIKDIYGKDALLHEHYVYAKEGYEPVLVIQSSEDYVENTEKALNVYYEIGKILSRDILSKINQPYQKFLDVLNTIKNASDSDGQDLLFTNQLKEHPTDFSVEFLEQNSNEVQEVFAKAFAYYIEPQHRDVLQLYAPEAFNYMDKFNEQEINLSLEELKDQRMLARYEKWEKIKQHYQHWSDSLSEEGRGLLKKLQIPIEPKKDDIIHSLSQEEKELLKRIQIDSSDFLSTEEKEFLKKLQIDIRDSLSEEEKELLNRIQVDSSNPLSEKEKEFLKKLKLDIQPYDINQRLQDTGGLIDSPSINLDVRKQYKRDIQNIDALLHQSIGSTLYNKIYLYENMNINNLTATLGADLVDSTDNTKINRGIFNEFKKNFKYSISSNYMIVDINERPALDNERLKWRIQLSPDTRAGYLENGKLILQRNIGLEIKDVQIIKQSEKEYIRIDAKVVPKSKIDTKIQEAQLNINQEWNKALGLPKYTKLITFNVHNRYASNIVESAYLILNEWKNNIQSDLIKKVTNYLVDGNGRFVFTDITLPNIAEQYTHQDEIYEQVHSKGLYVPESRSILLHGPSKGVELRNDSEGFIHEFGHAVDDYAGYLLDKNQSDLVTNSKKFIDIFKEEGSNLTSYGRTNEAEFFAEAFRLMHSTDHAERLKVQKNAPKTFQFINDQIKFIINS
BoNT-F LC inh: BoNT/F light chain protease inhibitors, primary screen, biochemical, flow cytometry, MLPCN library | inhibition, % at 10 µM | Multiplex microsphere protease cleavage assay | Botulinum neurotoxin type F light chain protease (Clostridium botulinum) | 0.22% of 360,000 active; in the data active = inhibition above about 35%, passing the limit was not always enough; inconclusive = no clear call, values can overlap the other calls
Each line names hits and unclear results; the compound was inactive in the other large screens; ! = not active in a repeat. Rows were chosen to be rich in hits. Some 3.6% of all compounds tested hit in one or more screens of this group. Cut-off read from the data, not from the text of the source, unless noted: active = inhibition above about 30%; inconclusive = no clear call, values can overlap the other calls; inactive = below that.

Nc1nc(CN2CCN(c3ccccn3)CC2)nc(Nc2ccc(F)cc2)n1	Bead autofluor 16591
COc1ccc(NC(=O)c2ccco2)cc1NC(=O)c1ccco1	none
O=C(O)C1CC=CCC1C(=O)NCc1ccccc1 (centres undefined)	Bead autofluor 22945
O=C(O)CC1S/C(=N\N=C2CCCCCC2)N(c2ccccc2)C1=O (centres undefined)	none
COCCNC(=O)NC1(C(F)(F)F)Oc2ccc(Cl)cc2O1 (centres undefined)	none
CCOc1ccc(NS(=O)(=O)c2ccc(NS(=O)(=O)c3ccccc3)cc2)cc1	none
CC(=O)n1nc(-c2ccc(Cl)cc2)nc1NCc1ccco1	Bead autofluor 21596
COc1ccccc1N1CCN(C(=O)C(C)N(c2ccc(C)cc2)S(C)(=O)=O)CC1 (centres undefined)	none
CCN(CC)C(=O)c1cc(-c2ccc(Br)cc2)on1	Bead autofluor 23321
CCN1CCN(Cc2c(O)ccc3c2O/C(=C\C=C\c2ccccc2)C3=O)CC1	BoNT-A LC inh2 35
O=C1CSC(c2ccccn2)N1c1ccccc1 (centres undefined)	Bead autofluor 21482
CC(=O)Nc1ccc(Oc2cnccn2)cc1	none
COc1ccc(-n2c(SCC(=O)Nc3ccccc3OC)nc(O)c(Cc3ccccc3)c2=O)cc1	none
COc1cc(C)c(Cl)cc1S(=O)(=O)NCCN1CCOCC1	Bead autofluor 23984
COc1cccc(C2NC(=O)NC(C)=C2C(=O)Nc2cc(OC)ccc2OC)c1 (centres undefined)	Bead autofluor 17900
CCN1/C(=C/C=C/c2sc3ccccc3[n+]2CC)Sc2ccccc21	BoNT-A LC inh2 32
Cc1cn([C@H]2C[C@H](O)[C@@H](CNCc3ccc(-c4cc(Cl)ccc4C(F)(F)F)o3)O2)c(=O)[nH]c1=O	none
COc1ccccc1COC(=O)Nc1c(C)nn(C)c1Cl	Bead autofluor 18871, BoNT-A LC inh2 inconclusive
COc1ccc(C(=O)N2CCC(n3nccc3NC(=O)C3CC3)CC2)cc1F	none
O=C1NC(c2ccccc2)=C(c2nc3ccccc3s2)C(c2ccc(O)cc2)N1 (centres undefined)	Bead autofluor 21586
CS(=O)(=O)N1CCN(C(=O)c2ccc(Cl)s2)CC1	none
Cc1nnc(NC(=O)C2CCN(c3cnccn3)CC2)s1	Bead autofluor 22414
COC(=O)c1ccccc1NC(=O)COc1ccccc1	none
Cc1cccn2c(=O)c(C=Nc3ccccc3)c(NCCO)nc12	none
Cc1cc(C)c(S(=O)(=O)Nc2cccnc2)c(C)c1	Bead autofluor 22484
CC(=NCc1cccnc1)c1c(O)n(-c2ccccc2C)c(=O)[nH]c1=O	Bead autofluor 20266
COc1ccc(CCNC(=O)CC2Nc3ccccc3NC2=O)cc1 (centres undefined)	none
Cn1ncc(Cl)c1C(=O)N1CCc2ccccc21	none
Cc1noc(C)c1C(=O)OCC(=O)c1ccc[nH]1	none
CN1\C(=C/C=C/C=C/C=[N+](C)C)C(C)(C)c2ccccc21	MazF activator 477.0, BoNT-A LC inh2 inconclusive, Anthrax LF inh2 inconclusive, BoNT-F LC inh inconclusive
COc1ccc(C(=O)N2CCN(c3nnnn3-c3ccccc3)CC2)cc1OC	Bead autofluor 23177
Oc1ccc(Cl)cc1/C=C/c1ccc2cccc(O)c2n1	MazF activator 60.2
O=C(NCc1cccs1)c1ccc2sc([C@@H]3O[C@H](CO)[C@H](O)[C@H](O)[C@H]3O)nc2c1	none (no result: MazF activator)
COc1cc2ccccc2cc1C(=O)N1CCN(c2ccccn2)CC1	none
CC(=O)/C=C1/SC(CC(=O)O)C(=O)N1c1ccccc1 (centres undefined)	Bead autofluor 17699
Cn1c(COc2ccccc2)nnc1SCc1nc2ccccc2[nH]1	none
COc1ccc(Cl)cc1-c1cc(C(=O)NCc2cccs2)[nH]n1	none (no result: MazF activator)
CCCCn1c(O)c(C(C)=NC(Cc2c[nH]c3ccccc23)C(=O)OC)c(=O)[nH]c1=O (centres undefined)	Bead autofluor 20728
Cc1ccc(-n2c(CSc3nc(C)cc(C)n3)nnc2SCC(=O)NCc2ccco2)cc1	Bead autofluor 22159, BoNT-A LC inh2 inconclusive
CCCNC(=O)c1ccccc1NC(=O)c1ccccc1N(C)S(C)(=O)=O	BoNT-F LC inh inconclusive
CCc1ccc(OCC(=O)N2CCN(c3ccccn3)CC2)c(Br)c1	none
CCOC(=O)CSc1nc2c(c(=O)[nH]c(=O)n2C)n1C/C=C(/C)Cl	Bead autofluor 24116, BoNT-A LC inh2 inconclusive
O=C(NC1CCCC1)C1C2C=CC(C2)C1C(=O)N1CCOCC1 (centres undefined)	Bead autofluor 21400, BoNT-A LC inh2 inconclusive
Cc1ccc(SCC(=O)O/N=C(\N)c2ccc([N+](=O)[O-])cc2)cc1	Bead autofluor 22162
CCCCNC(=O)c1ccc(CNc2c(N3CCC(C(=O)OCC)CC3)c(=O)c2=O)cc1	Bead autofluor 23374!
CCOc1cccc2cc(C(=O)NCc3cccnc3)c(=O)oc12	Bead autofluor 22159, BoNT-A LC inh2 inconclusive
CCn1c(CCNC(=O)c2cccs2)nnc1SCC(=O)Nc1cccc(Cl)c1	none
O=S(=O)(c1cccs1)N1CCN(c2ncccn2)CC1	none
COc1cccc(OC)c1C(=O)OCC(=O)NCC1CCCCC1	none
Cc1oc(-c2ccccc2F)nc1CN1CCC(C(=O)NCc2cccs2)CC1	Bead autofluor 21985
CC(C)NC(=O)c1ccc2c(c1)N(CC(=O)N1CCOCC1)C(=O)C(C)(C)O2	Bead autofluor 22372
O=C1CCOc2cc(OCc3ccccc3)ccc21	Bead autofluor 21171
CCCc1[nH]nc2c1C1(C(=O)N(Cc3ccccc3)c3ccccc31)C(C(=O)OC)=C(N)O2 (centres undefined)	Bead autofluor 17223
COc1ccc(-c2cc(-c3nnc(COC(=O)CC4CC5CCC4C5)o3)c3ccccc3n2)cc1OC (centres undefined)	BoNT-A LC inh2 51.8
COc1ccc(NC(=O)C2CC(=O)NC(Nc3cccc(C)c3)=N2)cc1 (centres undefined)	none
CCCCCc1nnc(NC(=O)C2CCCO2)s1 (centres undefined)	Bead autofluor 20636
Cc1cccc[n+]1CC(=O)Nc1ccccc1	BoNT-F LC inh 37
CCN(CC)S(=O)(=O)c1ccc(N2CCOCC2)c(NC(=O)Cc2cccc3ccccc23)c1	none
CCc1ccc(C(=O)N2CCCC2)s1	Bead autofluor 16597, BoNT-A LC inh2 inconclusive
O=C(Nc1cccc(OCC(=O)N2CCOCC2)c1)c1ccc(C(F)(F)F)cc1	none
O=C(NCCc1ccccc1)c1cc2ncc(Br)cn2n1	none
C=CCNC(=O)c1ccc(N(CC=C)S(C)(=O)=O)cc1	none
CC1=C(C(=O)Nc2cccc(C(=O)N3CCC(C(N)=O)CC3)c2)SCCO1	none
COc1ccc(C2CC(C(F)(F)F)n3nc(C(N)=O)c(Cl)c3N2)cc1OC (centres undefined)	Bead autofluor 20210

High-throughput results (PubChem)
